According to publication PMC5540273 (PLoS ONE, 2017):

What was measured:
Conditions in all cases: concentration: 1 μM,replicates: in singlicate; n = 1
FGFR1 = system: FGFR1
FGFR2 = system: FGFR2
FGFR3 = system: FGFR3
FGFR4 = system: FGFR4
FGR = system: FGR
FLT1 = system: FLT1
FLT3-autoinhibited = system: FLT3-autoinhibited
FLT3 = system: FLT3
FLT4 = system: FLT4
FRK = system: FRK
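Note: KINOMEscan kinase panel screen.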

Row | SMILES | %Inh (FGFR1) | %Inh (FGFR2) | %Inh (FGFR3) | %Inh (FGFR4) | %Inh (FGR) | %Inh (FLT1) | %Inh (FLT3-autoinhibited) | %Inh (FLT3) | %Inh (FLT4) | %Inh (FRK)
1 | C[C@@H]1CCN(C(=O)N2CCCC2)C[C@@H]1N(C)c1ncnc2[nH]ccc12 | 13% | 9% | 20% | 3% | 29% | 21% | 18% | 38% | 6% | 0%
2 | CCn1c(-c2nonc2N)nc2cncc(CNC3CCNCC3)c21.Cl [SB-747651] | 0% | 0% | 5% | 6% | 1% | 8% | 3% | 0% | 10% | 0%
3 | FC(F)(F)c1cc(Br)cc(Nc2nccc(-c3cnn4ncccc34)n2)c1 [GW810578] | 4% | 0% | 0% | 77% | 16% | 30% | 70% | 95.7% | 6% | 0%
4 | O=c1[nH]cc(-c2ccc(O)cc2)c2sc(-c3ccncc3)cc12 [GSK1033723] | 0% | 0% | 16% | 13% | 21% | 9% | 0% | 0% | 1% | 0%
5 | Cc1ccc(CC(=O)N2CCc3cc(-c4cn(C)c5ncnc(N)c45)ccc32)cc1 [GSK2634758] | 14% | 14% | 2% | 0% | 37% | 32% | 0% | 40% | 0% | 0%
6 | CCCC(=O)Nc1n[nH]c2ncccc12 [SB-601436] | 0% | 0% | 0% | 0% | 30% | 0% | 0% | 13% | 0% | 0%
7 | O=C(Nc1ccccc1)c1cccc(Oc2ccc3nccn3n2)c1 | 41% | 19% | 20% | 0% | 10% | 79% | 16% | 0% | 5% | 0%
8 | COc1cc2c(Nc3ccc(NC(=O)c4ccccc4)cc3)ncnc2cc1OCCCN1CCOCC1 [GSK301329] | 0% | 0% | 6% | 0% | 35% | 26% | 0% | 35% | 5% | 7%
9 | CS(=O)(=O)Nc1ccc(-c2ccnc3[nH]ccc23)cc1 [GSK993273] | 29% | 20% | 4% | 8% | 16% | 56% | 10% | 74% | 28% | 0%
10 | NC(=O)Nc1sc(-c2ccc(F)cc2)cc1C(N)=O [GW789449] | 36% | 7% | 10% | 0% | 45% | 28% | 5% | 50% | 31% | 0%
11 | O=C(NOCC1CC1)c1cc(Br)c(F)c(F)c1Nc1ccc(I)cc1Cl | 0% | 1% | 0% | 0% | 0% | 0% | 0% | 0% | 0% | 0%
12 | CCOC(=O)N1CCC(n2cnc(-c3ccc(F)cc3)c2-c2ccnc(N)n2)CC1 [SB-219952] | 0% | 12% | 12% | 0% | 0% | 33% | 14% | 24% | 0% | 2%
13 | Cc1cccc2c(-c3ccncc3)c(-c3ccc(F)cc3)nn12.Cl [GW461487] | 0% | 33% | 4% | 9% | 2% | 8% | 0% | 0% | 0% | 0%
14 | O=C(Nc1cccc(C(F)(F)F)c1)c1cccc(Oc2ccc3nccn3n2)c1 | 24% | 15% | 5% | 6% | 0% | 97.4% | 17% | 18% | 78% | 87%
15 | Cc1ccc2c(-c3ccnc(Nc4ccc(C(F)(F)F)cc4)n3)cnn2n1 [GW819776] | 5% | 0% | 0% | 6% | 4% | 0% | 0% | 59% | 0% | 20%
16 | Cn1ccc2ncnc(Oc3ccc(NC(=O)Nc4cc(C(C)(C)C)on4)c(Cl)c3)c21 |  | 72% | 23% | 73% | 32% | 97.6% | 15% | 99.9% | 99.8% | 96.3%
17 | Cl.Nc1n[nH]c2cc(-c3ccccn3)ccc12 [GSK2189892] | 0% | 15% | 0% | 0% | 10% | 19% | 0% | 0% | 0% | 1%
18 | O=C1NCCc2[nH]c(-c3ccncc3)cc21 | 0% | 4% | 10% | 0% | 20% | 6% | 12% | 0% | 0% | 0%
19 | Cn1ccc2ncnc(Oc3ccc(NC(=O)Nc4ccnc(C(F)(F)F)c4)c(Cl)c3)c21 |  | 5% | 0% | 0% | 2% | 94.5% | 0% | 64% | 97.4% | 2%
20 | COc1cccc(C2=C(Nc3cccc(Cl)c3)C(=O)NC2=O)c1 [SB-341556] | 21% | 23% | 29% | 15% | 5% | 13% | 4% | 0% | 15% | 16%
21 | Cn1ccc2ncnc(Oc3ccc(NC(=O)Nc4cccc(C(F)(F)F)c4)c(Cl)c3)c21 |  | 10% | 0% | 14% | 5% | 99.6% | 0% | 84% | 99.9% | 94.9%
22 | CN(c1ccccc1CNc1nc(Nc2ccc3c(c2)CC(=O)N3)ncc1C(F)(F)F)S(C)(=O)=O | 68% | 64% | 47% | 11% | 37% | 53% | 19% | 99.5% | 85% | 54%

Row | SMILES | %Inh (FGFR1) | %Inh (FGFR2) | %Inh (FGFR3) | %Inh (FGFR4) | %Inh (FGR) | %Inh (FLT1) | %Inh (FLT3-autoinhibited) | %Inh (FLT3) | %Inh (FLT4) | %Inh (FRK)
23 | CC(=O)c1c(-c2ccncc2)[nH]c(-c2ccncc2)c1C [GW493036] | 0% | 0% | 0% | 9% | 27% | 10% | 0% | 0% | 0% | 0%
24 | COC(=O)c1cccc(NC(=O)NC2CCN(c3ccnc(NCc4ccc(F)cc4)n3)CC2)c1 [GSK1379860] | 3% | 27% | 11% | 0% | 11% | 42% | 24% | 0% | 38% | 16%
25 | Cn1ccc2ncnc(Oc3ccc(NC(=O)Nc4cnn(C(C)(C)C)c4)c(Cl)c3)c21 |  | 14% | 1% | 0% | 10% | 97.4% | 8% | 99.2% | 98.3% | 70%
26 | COC(=O)Nc1nc2cc(Oc3ccc(NC(=O)Nc4cc(C(F)(F)F)ccc4Cl)cc3)ccc2[nH]1.Cl [GW697465] | 4% | 34% | 95.8% | 1% | 13% | 98.8% | 0% | 99.1% | 99.4% | 91.8%
27 | Cn1cc(-c2cccc3c(N)c(C(N)=O)nnc23)cn1 | 25% | 2% | 12% | 9% | 9% | 0% | 30% | 27% | 15% | 2%
28 | COc1ccc(Nc2nccc(N3CCC(NC(=O)c4cccc(C#N)c4)C3)n2)cc1 (stereo not drawn) [GSK1379730] | 13% | 19% | 4% | 6% | 0% | 24% | 0% | 18% | 22% | 0%
29 | CCNCC(Cc1ccccc1)NC(=O)c1cc(Br)c(-c2ccnc3[nH]ccc23)s1.Cl.Cl (stereo not drawn) [GSK1383280] | 88% | 81% | 61% | 68% | 22% | 54% | 9% | 69% | 49% | 17%
30 | Cn1ccc2ncnc(Oc3ccc(NC(=O)Nc4cncc(C(F)(F)F)c4)c(Cl)c3)c21 |  | 0% | 0% | 0% | 0% | 94.5% | 0% | 95.7% | 99.7% | 72%
31 | COc1cc2nccc(Nc3ccc(Oc4ccccc4)cc3)c2cc1OC.Cl [GI261656] | 0% | 0% | 1% | 0% | 95.5% | 20% | 0% | 69% | 50% | 66%
32 | Cc1ccc(C(=O)Nc2ccc(Oc3ccc4nc(NC(=O)C5CC5)cn4c3)c(F)c2)c(=O)n1-c1ccccc1 | 0% | 23% | 11% | 1% | 91% | 67% | 62% | 98.5% | 100% | 64%
33 | N#Cc1cccc(C(=O)NC2CCN(c3ccnc(Nc4ccc(F)cc4)n3)C2)c1 (stereo not drawn) [GSK1379708] | 7% | 0% | 0% | 1% | 18% | 20% | 0% | 0% | 20% | 6%
34 | C[C@@H](Oc1cc(-n2cnc3cc(-c4cnn(C)c4)ccc32)sc1C(N)=O)c1ccccc1Cl [GSK580432] | 91.9% | 89% | 92.7% | 38% | 72% | 87% | 28% | 99.4% | 99.8% | 12%
35 | CN1CCN(CCCNc2nccc(-c3c(-c4ccc(F)cc4)nn4cc(C(N)=O)ccc34)n2)CC1 [GW622475] | 28% | 0% | 8% | 0% | 0% | 54% | 1% | 10% | 28% | 0%
36 | CC(C)S(=O)(=O)N1CCN(Cc2ccc3c(c2)nc(NC(=O)c2ccsc2)n3C[C@H](O)c2ccccc2)CC1 [GW635815] | 12% | 16% | 0% | 8% | 74% | 71% | 90.4% | 98% | 0% | 3%
37 | CN(c1cccc(CNc2nc(Nc3ccc4c(c3)CC(=O)N4)ncc2C(F)(F)F)c1)S(C)(=O)=O | 26% | 31% | 11% | 0% | 25% | 35% | 39% | 98.7% | 38% | 0%
38 | Cl.Cl.NC[C@H](CC1CCCCC1)NC(=O)c1ccc(-c2ccnc3[nH]ccc23)s1 [GSK1581428] | 26% | 0% | 6% | 0% | 25% | 42% | 26% | 91.9% | 13% | 10%
39 | COc1cccc(CNC(=O)NC2CCN(c3ccnc(Nc4cc(OC)c(OC)c(OC)c4)n3)C2)c1 (stereo not drawn) [GSK1379765] | 0% | 49% | 23% | 2% | 18% | 26% | 14% | 47% | 23% | 21%
40 | CC(=O)Nc1nc2cnc(Nc3cc(NC(=O)c4cccc(CC(C)(C)C#N)c4)ccc3C)nc2s1 | 0% | 1% | 4% | 0% | 24% | 3% | 0% | 8% | 73% | 83%
41 | O=C(NCC1CC1)c1ccc(-c2cc(C(=O)NC3CC3)ccc2F)cc1 [GW810445] | 0% | 0% | 0% | 0% | 0% | 0% | 0% | 12% | 0% | 2%
42 | C[C@@H](Oc1cc(-n2cnc3ccc(-c4ccncc4)cc32)sc1C(N)=O)c1ccccc1Cl [GSK483724] | 11% | 6% | 29% | 15% | 27% | 35% | 6% | 53% | 37% | 14%
43 | COc1cc2ncn(-c3cc(OCC4CCCCC4)c(C(N)=O)s3)c2cc1OC [GSK204559] | 26% | 3% | 12% | 9% | 29% | 44% | 0% | 0% | 66% | 4%
44 | CN1CCN(CCNc2nc3cc(Oc4ccc(NC(=O)Nc5cc(C(F)(F)F)ccc5F)cc4)ccc3[nH]2)CC1.Cl.Cl [GW768504] | 6% | 0% | 0% | 0% | 0% | 90.7% | 0% | 98.1% | 49% | 69%
